Consider 95 compounds from PubChem BioAssay AID1063 (University of Pittsburgh Molecular Library Screening Center, 2008).

Molecules are shown by their SMILES. Screen size: about 200,000 compounds; about 18,000 (9%) were called active. The list comes from a sample in which actives are over-represented; it also holds similar structures and randomly drawn compounds. Values without a mark were called inactive. Cut-off read from the data, not from the text of the source: active = inhibition above about 50%; inactive = the rest.

The assay in a line: Leishmania major promastigote growth inhibition, primary screen (AID 1063).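 Note: promastigotes grown with compound for 44 hours at 28 °C.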 As to conditions: Leishmania major promastigotes, resazurin fluorescence viability; at 10 µM; hits give high values. On the technique in general: The colour change of resazurin is a common sign of viable cells or microbes.
In the case of `CC(C)C(=O)Nc1cccc(NC(=O)c2ccc([N+](=O)[O-])cc2Cl)c1`, the inhibition – broadly, the relative decrease from the control value, in per cent – was 6.59%.
`COc1ccc(-c2csc(NC(=O)COC(=O)Cc3ccc(Cl)cc3Cl)n2)cc1`: the inhibition was 1.41%.
The value for `CCNS(=O)(=O)c1ccc(NC(=O)Nc2cccc(C(F)(F)F)c2)cc1` was 31.4%; that for `N#CC1=C(SCc2ccc(C#N)cc2)N=C(N)C(c2nc(-c3ccccc3)cs2)C12CCCCC2` (stereo not given) was 98% (active); that for `NS(=O)(=O)c1cccc(NC(=O)COC(=O)/C=C/c2ccco2)c1` was -5.99%.
On to `COc1ccc(CCNC(=O)COC(=O)Cc2cc(OC)c(OC)c(OC)c2)cc1`, for which the inhibition is -3.11%.
The value for `Cc1cccn2c(=O)c3cc(C#N)c(=NC(=O)c4cccnc4)n(CC4CCCO4)c3nc12` (stereo not given) was 16.8%; that for `CC(C)C(=O)Nc1ccc(C(=O)NNC(=O)c2cccs2)cc1` was 66.2% (active); that for `Cn1nc(C(F)(F)F)c2cc(C(=O)N3CCOCC3)sc21` was -2.24%.
For the compound `COc1cc(/C=C/C(=O)OCC(=O)N2CCOCC2)ccc1OCC#N`, the inhibition is -11.6%.
Consider `CN(CC(=O)Nc1ccccc1[N+](=O)[O-])Cc1ccc(Br)cc1`, for which the inhibition was 5.69%.
Regarding `O=C(Nc1ccc(C(=O)O)cc1)/C(=C/c1ccc([N+](=O)[O-])cc1)NC(=O)c1ccccc1`, the inhibition is -2.56%.
For the compound `Cc1nc([N+](=O)[O-])c(NCCCO)n1Cc1ccccc1`, the inhibition is 10.7%.
The value for `COc1cccc(/C=C/c2ccc3ccccc3n2)c1OC(C)=O` was 75.8% (active); that for `N=c1n(CCc2ccccc2)c2ccccc2n1Cc1ccccc1F` was 97.3% (active).
`Cc1ccc(NC(=O)c2ccc(Oc3ncccn3)cc2)cc1`: the inhibition is 7.15%.
The value for `COc1ccc(/C=N/NC(=O)c2ccncc2)cc1CN1CCCc2ccccc21` was 63.4% (active).
The value for `COc1ccc(NC(=O)NC2CC3CCCC(C2)N3Cc2ccccc2)cc1` (stereo not given) was 66.9% (active).
The value for `COc1ccc(N2CCN(c3ccc([N+](=O)[O-])nc3)CC2)cc1` was -3.36%; that for `COc1ccc(/C=C(\C#N)C(=O)ONC2=NCCCCC2)cc1` was -4.23%; that for `CCN1C(=O)/C(=c2\s/c(=C3\Sc4ccccc4N3C)c(=O)n2C)N(C)C1=S` was -4.84%.
For `FC(F)(F)c1cccc(Cc2noc(CN3CCC(N4CCCCC4)CC3)n2)c1`, the inhibition was 82.7% (active).
The value for `O=C(NC1CCN(Cc2ccccc2)CC1)c1c(F)cccc1F` was 21.7%; that for `Cc1ccc(NC(=O)OCc2cncs2)cc1` was -5.83%; that for `COc1ccccc1NC(=O)CSc1nnc(C)n1CC1CCCO1` (stereo not given) was -2.8%.
Take `C=CCN(CC=C)CCOc1ccccc1[N+](=O)[O-]`: the inhibition was 12.2%.
As for `Cc1oc2c(c1C(=O)N1CCOCC1)C(=O)c1ccccc1C2=O`, the inhibition is 99.7% (active).
The value for `Cn1cc(CCC(=O)N2CCCC(C(=O)c3ccc(C(C)(C)C)cc3)C2)cn1` (stereo not given) was -0.59%; that for `CNC(=S)NNC(=O)c1cccn(Cc2ccccc2)c1=O` was -2.81%.
In the case of `Cc1ccc(C)c(Cn2cnc3c(oc4ccccc43)c2=O)c1`, the inhibition was -7.39%.
The value for `O=C(/C=C/c1ccccc1Cl)Nc1ccc(S(=O)(=O)Nc2ncccn2)cc1` was -5.22%.
The value for `Cc1cccc(C2=N/C(=C/c3cccs3)C(=O)O2)c1` was 1.4%.
Consider `Cc1ccc(-c2csc(N(Cc3ccco3)C(=O)c3cccs3)n2)cc1`, for which the inhibition is 100% (active).
The value for `O=C(N/N=C/c1ccc2c(c1)OCO2)C(=O)N1CCCC1` was -3.67%; that for `Cc1nc2ccccc2n1CC(=O)N/N=C/c1cccnc1` was -4.45%; that for `Cc1ccc(O)c(CCc2ccccc2)n1` was 87.9% (active).
The value for `CCCCn1c(=O)c(C(C)=O)c(O)c2ccccc21` was -2.04%.
Regarding `Cc1ccccc1C(CC(=O)c1cccs1)C(C#N)C#N` (stereo not given), the inhibition was 83.5% (active).
The value for `COc1cccc(NC(=O)CN2CCN(c3nc(-c4cccc(OC)c4)cs3)CC2)c1` was 9.93%; that for `CNC(=O)COc1ccc(S(=O)(=O)Nc2ccccc2)cc1` was -0.21%.
`O=C(O)/C=C/c1cn(-c2ccccc2)nc1-c1cccs1`: the inhibition was -2.18%.
The value for `Cc1cccc(Cn2c(N3CCN(c4ccccc4)CC3)nc3c2c(=O)n(C)c(=O)n3C)c1` was -1.6%; that for `CCOC(=O)c1cnn(Cc2ccccc2Cl)c1N` was 0.00878%.
The value for `O=C(CNC(=O)COc1ccccc1)NCCc1ccccn1` was -2.06%.
For `O=C(/C=C/c1ccc2c(c1)OCO2)NCc1cn2cc(Cl)ccc2n1`, the inhibition was -4.11%.
The value for `CCOC(=O)C1=C(C)Nc2sc(C(=O)c3ccc(Br)cc3)c(N)c2C1c1ccc(C(=O)OC)cc1` (stereo not given) was 94.8% (active); that for `CCOc1ccc(-c2n[nH]c(C)c2-c2ccccn2)c(O)c1` was 5.25%.
On to `Brc1ccc(OCCn2ccnc2)cc1`, for which the inhibition was 9.23%.
The value for `Cc1cnc(NC(=O)CSc2nnc(-c3ccccc3)n2Cc2ccccc2)s1` was 12.5%.
The value for `N=c1n(Cc2ccc(Cl)cc2)c2ccccc2n1CC(O)c1ccco1` (stereo not given) was 85.3% (active); that for `COCCNC(=O)CN(C(=O)CCC(=O)Nc1cc(C)on1)c1ccc(C)cc1C` was 2.39%; that for `Cc1c(Cl)c([N+](=O)[O-])nn1CC(=O)NCC1CCCO1` (stereo not given) was -3.45%.
The value for `Cc1c(Br)ccc(NC(=O)COc2ccccc2C(N)=O)c1C` was 2.06%.
As for `CCCCn1c(N)c(N(CC)C(=O)/C=C/c2ccco2)c(=O)[nH]c1=O`, the inhibition is -4.32%.
The value for `COc1ccc(-c2cc3nc(C)c(CCC(=O)NC(C)CCc4ccco4)c(C)n3n2)c(OC)c1` (stereo not given) was 100% (active).
The value for `Cc1nc2ccccc2c2oc(C(=O)NCCCN3CCC(C)CC3)cc12` was 24%; that for `CCNC(=S)Nc1ccc(OC(F)(F)F)cc1` was -1.95%; that for `Cc1cccc(C)c1NC(=O)C1(C)c2cccc[n+]2CC(=O)N1Cc1cccs1` (stereo not given) was 13.1%.
The value for `CCOc1ccc(/C=C(/NC(=O)c2ccccc2)C(=O)NCCC(=O)O)cc1` was -5.96%.
For the compound `O=C(Nc1ccc(N2CCOCC2)cc1)c1ccc(-c2ccccc2[N+](=O)[O-])o1`, the inhibition was 7.53%.
The value for `Cc1ccccc1-n1c(C)cc(/C=C2\NC(=O)NC2=O)c1C` was 7.26%; that for `CN1C(=O)/C(=C\c2ccc(-c3ccccc3)o2)SC1=S` was -6.51%.
Turning to `Clc1ccc(CN2CCN(/N=C/c3cccnc3)CC2)cc1`, the inhibition is 8.51%.
The value for `O=S(=O)(NCc1ccccc1)c1ccc(S(=O)(=O)N2CCCC2)cc1` was -7.35%; that for `O=C(O)c1ccc(/C=N/NC(=S)NCc2ccccc2)cc1` was -3.57%; that for `COc1ccc(Cc2nnc(N/N=C/c3ccccc3O)[nH]c2=O)cc1OC` was 97.4% (active).
The value for `COc1ccc(C(=O)Nc2sc(C)c(C)c2CN2CCOCC2)cc1` was -3.61%; that for `CCc1cccc(OC2OC(CO)C(O)C(O)C2NC(C)=O)c1` (stereo not given) was -8.46%.
`CN1CCN(CC(O)COCc2ccc3c(c2)OCO3)CC1` (stereo not given): the inhibition was -2.38%.
`CN1CCN(CCC(=O)N/N=C/C=C2\N(C)c3ccccc3C2(C)C)CC1`: the inhibition is 4.61%.
The value for `Cn1c(N)cc(-c2ccc(F)cc2)c(C#N)c1=O` was 0.6%; that for `Cc1ccc(Cl)cc1NC(=S)N(CCN(C)C)Cc1cccs1` was 18.3%.
Consider `COC(=O)c1ccccc1NC(=O)CN(Cc1ccc(Cl)cc1)S(C)(=O)=O`, for which the inhibition was 36.9%.
The value for `O=C(/C=C/c1ccccc1[N+](=O)[O-])NCC1CCCO1` (stereo not given) was 64.4% (active).
The value for `CCCCCC(=O)Nc1ccc(C(=O)N/N=C/c2ccc([N+](=O)[O-])cc2)cc1` was 34.7%; that for `CC(C)c1ccc(N2CCN(C(=O)c3ccccc3NC(=O)/C=C(\C(=O)O)c3ccccc3)CC2)cc1` was 100% (active); that for `CCOC(=O)COc1ccc(Cl)cc1C1NC(=O)NC(C)=C1C(C)=O` (stereo not given) was 0.61%.
The value for `COc1ccc(C(=O)NCC(=O)N/N=C/c2ccc([N+](=O)[O-])s2)cc1OC` was 97% (active); that for `COC(=O)c1nc(NC(=O)c2ccc(C(C)(C)C)cc2)n[nH]1` was -4.46%; that for `NS(=O)(=O)c1cccc(NC(=O)CN2CCCc3ccccc32)c1` was -1.56%.
As to `C=CCn1c(=N)n(CC(O)COc2ccc(OC)cc2)c2ccccc21` (stereo not given), the inhibition was 34.9%.
The value for `CCOc1c(OC)cc(C2C(C#N)=C(N)Oc3n[nH]c(-c4ccncc4)c32)cc1OC` (stereo not given) was 6.78%.
The value for `CCOc1ccc(C2c3[nH]c4ccccc4c3CCN2Cc2cn(CC)nc2C)cc1` (stereo not given) was 64.3% (active).
The value for `CC(CC(=O)N1CCN(c2ccccc2)CC1)c1ccccc1` (stereo not given) was -5.82%.
Consider `CN(C)C(=O)c1nc2ccc(Cl)cn2c1CN1CCN(c2ncccn2)CC1`, for which the inhibition was 7.72%.
The value for `COc1cccc(-c2ccc(C#N)c(SCC(=O)NCCc3ccc(Cl)cc3)n2)c1` was 50.9% (active); that for `CCN1CCC2(CCN(Cc3cn[nH]c3-c3ccc(OC)c(F)c3)C2)C1` (stereo not given) was 1.79%.
As for `C=CCn1c(CSc2nc3ccccc3s2)nnc1SCC(=O)NCc1ccco1`, the inhibition is -0.85%.
The value for `Cc1ccc(S(=O)(=O)N2CCN(C(=O)c3cccs3)CC2)cc1` was -4.13%; that for `c1ccc2[nH]c(NCCN3CCOCC3)nc2c1` was 0.2%.
The value for `CCCCc1nc(NCCN)c(C#N)c2c1CSC(C)(C)C2` was 100% (active); that for `COc1cc(OC)cc(-c2nnc(N(C)C(=O)c3ccncc3)s2)c1` was -3.83%; that for `COC(=O)c1c(C)[nH]c(C)c1-c1ccc([N+](=O)[O-])cc1` was 12.6%.
Consider `NC(N)=N/N=C/c1ccc(Cl)c([N+](=O)[O-])c1`, for which the inhibition was 100% (active).
On to `O=C(COC(=O)/C=C/c1cccc(Cl)c1)NCCc1ccccc1`, for which the inhibition is 53.4% (active).
